How did the Kd (CDK2) turn out when `COC(=O)C(NC(=O)NC1CCN(c2ccnc(Nc3ccc(F)cc3)n2)C1)c1ccccc1` (stereo not shown) [GSK1379712] was run?
Its Kd is greater than 10 µM.

For `Cc1ccc(-c2nc(Nc3ccncc3)c3ccccc3n2)s1` [GSK189015], which Kd (CDK5) is on record?
The Kd was greater than 10 µM.

For `O=C(Nc1n[nH]c2nc(-c3ccco3)c(Br)cc12)C1CCN(Cc2ccccc2)C1.O=C(O)[C@H](O)[C@@H](O)C(=O)O` (stereo not shown) [SB-742034], which Kd (CDK7) is on record?
The Kd was 1.1 µM.

`Nc1cccc(-c2ccc3c(N)n[nH]c3c2)n1` [GSK2192730] was tested. Which Kd (CDK7) did it give?
Its Kd is greater than 10 µM.

Which Kd (CDK8) does the source give for `Cc1cnc(N)c(/C=C/c2cncc(C(=O)NCCc3ccc(Cl)cc3Cl)c2)c1.Cl` [GSK190937] here?
The Kd was 1.1 µM.

For `Cc1c(Cn2c3ccccc3n3c(=O)cc(N4CCOCC4)nc23)cccc1C(F)(F)F` [GSK2306394], which Kd (CDK9) is on record?
Its Kd is greater than 10 µM.

For `Cc1nccc(-c2c(-c3ccc(F)cc3)ncn2CCCN2CCOCC2)n1.Cl` [SB-282975], which Kd (CDK9) is on record?
Its Kd is greater than 10 µM.
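Further: kd values determined as follow-up on hits from a single-replicate KINOMEscan panel screen.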
